Source: PubChem (National Center for Advancing Translational Sciences (NCATS))
Pf growth 48h – Primary qHTS for delayed death inhibitors of the malarial parasite plastid, 48 hour incubation | 5.9% of 310,000 active | Potency, µM (titrated, usually from 28.7 µM), inactives show at the highest dose activity change, negative = inhibition, hits mostly inhibitors | P. falciparum luciferase growth in erythrocytes, 48 h | AID 504832, 2011; note: % is set by controls: 0 for no effect and ±100 for the full control effect
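Growth was read as firefly luciferase luminescence after a 48 h, 37 C, 5% CO2 exposure of compounds to reporter-bearing P. falciparum cultures (0.1% parasitemia, 2% hematocrit final) in Albumax-supplemented RPMI 1640.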
Pf growth 96h – Primary qHTS for delayed death inhibitors of the malarial parasite plastid, 96 hour incubation. P. falciparum luciferase reporter growth, 96 h. Potency, µM (doses to about 28.7 µM), for inactives: top-dose activity change, negative = inhibition, hits mostly inhibitors. 6.9% of 320,000 active. AID 504834, 2011; note: % is set by controls: 0 for no effect and ±100 for the full control effect
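Readout is luminescence from an integrated firefly luciferase in P. falciparum. Red cells, 2% hematocrit and 0.05% parasitemia final, were cultured with compound through two parasite generations (96 hours) at 37 C, 5% CO2.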
Sm TGR block – qHTS Assay for the Inhibitors of Schistosoma Mansoni Peroxiredoxins; 3% of 360,000 active; purified TGR, DTNB reduction, TNB absorbance 405 nm; Potency, µM (doses to about 114 µM), for inactives: top-dose activity change, negative = inhibition, actives largely listed as inhibitors; note: % is set by controls: 0 for no effect and ±100 for the full control effect; nearly all actives have a fitted effect of over 60% in size
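TGR 20 nM + NADPH 100 uM (dispensed conc.), cpd preinc 15 min RT; start with NADPH (500 uM addition) then DTNB (15 mM addition). Kinetic TNB absorbance, 405 nm filter. Four-parameter Hill fit across titration.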
NS1 inh – qHTS Assay for Inhibitors of Influenza NS1 Protein Function. Potency, µM (series often up to 46.1 µM), inactives show at the top dose activity, positive = more growth. 0.4% of 270,000 active. AID 2326, 2010; calls by dose curve; note: actives are rising curves; nearly all actives have a fitted effect of over 50% in size
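Recovery from NS1-induced slow growth read by OD600 in budding yeast switched to galactose assay medium (pH 6.0, -URA) at 1:100 dilution. Compound 23 nl per well; the matching strain lacking NS1 serves as control.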
AMA1-RON2 inh – qHTS for Inhibitors of AMA1-RON; Towards Development of Antimalarial Drug Lead: Primary Screen. AlphaScreen AMA1-biotinylated RON2 peptide binding. Potency, µM (top dose mostly 58.2 µM), inactives show at the top dose activity change, negative = inhibition, hits mostly inhibitors. Plasmodium falciparum AMA1 (3D7) - RON2 peptide interaction. 0.2% of 360,000 active. AID 720542, 2013;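 note: 0% = vehicle wells and -100% = peptide control; nearly all actives have a fitted effect of over 45% in size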
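AMA1 (3D7) with his tag at 25 nM final met compounds first, then biotinylated RON2 peptide at 25 nM; detection used donor plus acceptor beads, 10 µg/mL apiece, read by AlphaScreen after 30 min at room temperature.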
The depositor's hits bear a star; ? = inconclusive; . = not tested or not shown. Rows were chosen to be rich in hits. Some 11% of all compounds tested hit in one or more screens of this group. Unless noted, calls come from the whole dose curve; as a rule, active = well fitted curve in the direction sought with a large enough effect; inconclusive = small, poorly fitted or top-dose-only effect, or another doubt; inactive = no such curve, though single readings can be large; an effect the other way counts as inactive or inconclusive. Potency is the fitted concentration of half-maximal effect.

SMILES | Pf growth 48h | Pf growth 96h | Sm TGR block | NS1 inh | AMA1-RON2 inh
COC(=O)c1ccc(C2c3c(oc4ccccc4c3=O)C(=O)N2c2nc(C)c(C(=O)OC)s2)cc1 (stereo not given) | . | . | 3.0% | . | .
COC(=O)c1ccccc1NC(=O)CN1CCN(C(=O)c2ccco2)CC1 | ? | . | -13.6% | -7.6% | -18.0%
O=c1c2ccccc2[nH]c2ccccc12 | 1.65µM* | 1.47µM* | -15.3% | -23.7% | 20.5%
CC1CC(=O)N(CC(=O)Nc2cccc(F)c2)c2ccccc2S1(=O)=O (stereo not given) | 7.3% | 18.4% | -17.9% | 0.7% | 4.2%
CCCCC(=O)N(c1ccc(C(=O)O)cc1)c1nc(-c2ccc(Cl)cc2)c(CC)s1 | 2.33µM* | ? | . | -0.2% | 5.1%
CCOc1ccccc1NC(C)C(=O)Nc1cc(C(F)(F)F)ccc1N1CCOCC1 (stereo not given) | 0.586µM* | 0.294µM* | 4.7% | 9.3% | ?
O=C(C(Cc1ccccc1)n1cccc1)N1CCc2ccccc21 (stereo not given) | ? | ? | 35.5µM* | -53.7% | -28.8%
CCOc1cc(C(=O)Nc2ccc(-c3nc4ncccc4o3)cc2C)cc(OCC)c1OCC | . | . | -0.9% | . | .
O=C1/C(=C/c2cccc(Br)c2)SC(=S)N1CCC(=O)N(CCO)c1ccccc1 | -18.6% | -19.5% | -11.9% | 23.2% | -19.5%
Cc1cnc(CN(C)Cc2c(C(=O)N3CCc4ccccc4C3)nc3ccc(Cl)cn23)[nH]1 | 0.0% | 34.0% | -0.4% | 1.0% | 33.1%
CC1CCCN(Cc2c(C(=O)N3CCc4ccccc4C3)nc3ccc(Cl)cn23)C1 (stereo not given) | ? | -0.8% | -19.2% | 5.0% | 5.1%
CCC(C(=O)NC1CCCCCC1)n1nc(C)c2c(C)n(-c3ccccc3)nc2c1=O (stereo not given) | ? | 10.4µM* | -3.2% | 1.7% | 14.1%
CC1C(=O)C(C)C(c2ccc3c(c2)OCO3)NC1c1ccc2c(c1)OCO2 (stereo not given) | 10.4µM* | 22.9% | 5.2% | -44.1% | -8.5%
O=C(c1ncn(Cc2ccccc2)c1C(=O)N1CCc2ccccc2C1)N1CCc2ccccc2C1 | 1.47µM* | ? | ? | . | 15.9%
COC(=O)C1Cc2c([nH]c3ccccc23)C(C(C)C)N1 (stereo not given) | -17.2% | 1.31µM* | ? | -0.3% | 15.3%
O=C1NC[C@@H](CCCCN2C[C@H](Cc3ccccc3)N(CCc3ccc(O)cc3)C(=O)C2=O)N(CC2CCCCC2)C1=O | . | . | . | . | 4.9%
Cc1ccc2onc(CC(=O)Nc3cc(F)ccc3F)c2c1 | . | . | -1.3% | . | .
CCn1c(C)[n+](CC)c2ccc(C(=O)N(C)c3ccccc3)cc21 | -17.5% | 18.3% | -11.2% | 2.7% | -5.7%
CC(C)NC[C@@H](O)c1ccc(O)c2ncccc12 | . | . | . | -1.7% | .
C/C(=N\NC(=O)c1nn(C)c(C)c1Br)c1ccc(NC(=O)C2CCCC2)cc1 | -18.5% | 13.1µM* | -12.6% | -8.1% | -2.2%
Oc1ccc(COCc2ccc(F)cc2)c2cccnc12 | 2.94µM* | 4.15µM* | 35.5µM* | . | .
O=C(CCC1CCCCC1)NCCN1C2=NC[C@H](Cc3ccc(O)cc3)N2C[C@H]1Cc1ccc(O)cc1 | ? | ? | 35.5µM* | -0.5% | -7.4%
Cc1cc2ncn(CCOc3ccccc3C#N)c2cc1C | ? | 13.1µM* | -8.8% | -38.9% | 5.2%
O=C(CN1CCOCC1)Nc1ccc([N+](=O)[O-])cc1 | 7.7% | ? | -16.9% | 0.5% | 51.3%
COc1ccc(N2C(=O)/C(=C/C=C/c3ccccc3[N+](=O)[O-])C(=O)NC2=S)cc1 | -15.4% | 41.3% | 44.7µM* | . | 48.7%
SMILES | Pf growth 48h | Pf growth 96h | Sm TGR block | NS1 inh | AMA1-RON2 inh
Cc1ccc(C(=O)N/C(=C/c2cccs2)C(=O)N2CCCCCC2)cc1 | -3.2% | -1.7% | 1.4% | -4.3% | -4.1%
COc1ccc(N2C(=O)[C@@H]3[C@H](C2=O)[C@H]2c4ccccc4C=CN2[C@@H]3C(=O)Nc2ccccc2)cc1 | . | 9.28µM* | 0.0% | 27.8% | 18.1%
CN(C)CC(CCC(CN(C)C)C(O)(c1ccccc1)c1ccccc1)C(O)(c1ccccc1)c1ccccc1 (stereo not given) | 1.85µM* | 1.85µM* | -14.0% | -2.6% | -0.1%
CC(=O)c1ccc(NC(=O)c2cc3c(=O)oc4ccc(C)cc4c3s2)cc1 | . | . | -10.1% | . | .
COc1ccc(OC)c(S(=O)(=O)N2CCN(c3ccccc3)CC2)c1 | -7.9% | 0.0% | -4.1% | -37.0% | -1.9%
COc1cc(C2NC(C(=O)O)Cc3c2[nH]c2ccccc32)cc(OC)c1OC (stereo not given) | 19.8% | . | 15.0% | 2.2% | 3.9%
N[C@@H](CNO)C(=O)O | . | . | . | -3.5% | .
COc1ccc(OCCCC(=O)Nc2ccc(S(=O)(=O)N3CCOCC3)cc2)cc1 | ? | ? | -19.6% | . | -4.3%
O=C1CC2(CCN(C(=O)c3c(F)cccc3F)CC2)Oc2ccccc21 | 21.0% | 8.8% | -7.3% | . | -24.4%
O=C(O)/C=C/C(=O)c1ccc2c(c1)CCc1ccccc1-2 | 10.9% | 20.8% | 0.562µM* | . | -8.7%
CCOC(=O)C1=C(COC(=O)c2cc(OC)c(OC)c(OC)c2)NC(=O)NC1C (stereo not given) | ? | 3.9% | 1.6% | . | 7.8%
Cc1ccc(-c2csc3ncnc(N4CCN(S(=O)(=O)c5cccs5)CC4)c23)cc1 | 6.57µM* | ? | -4.8% | . | 5.5%
CC1(C)CC(CC(=O)O)(c2ccc(F)cc2)CCO1 (stereo not given) | . | ? | -17.6% | -3.9% | -2.1%
CN(C)c1cccc(C(=O)NNC(=O)CSc2ccccc2)c1 | 6.0% | 15.0% | 3.9% | -10.5% | 52.6%
CC[n+]1c(/C=C/N(C)c2ccccc2)sc2ccc(Cl)cc21 | 0.104µM* | 0.131µM* | -23.5% | -37.7% | -8.0%
COCCC(=O)N1CCC(Oc2ccc(C(=O)NCCCC3CCCC3)cc2)CC1 | -16.7% | 11.7µM* | 0.4% | -20.8% | -13.8%
Cc1ccc(N2C=Nc3ccc(C)c4nc(C)cc2c34)cc1 | 9.28µM* | 63.6% | -11.2% | 4.1% | -2.4%
N#Cc1c(SCC(=O)Nc2nccs2)sc2c(O)cc(=O)[nH]c12 | 23.6% | 103.0% | 50.1µM* | ? | 18.7%
Cc1cc(-c2nc3ncccc3o2)ccc1NC(=O)c1ccc(Cl)cc1 | . | . | 89.1µM* | . | .
Cn1c(SCC(=O)N2CCOCC2)nnc1-c1ccncc1 | 12.2% | 5.6% | -10.1% | -1.7% | 0.0%
CC(C)(C)CN1CCNC(=O)C1CC(=O)NCCN1CCCc2ccccc21 (stereo not given) | -17.8% | 83.3% | -31.7% | -4.1% | -1.0%
CCCCCCc1cc2cc(/C(N)=N/NC(=O)c3ccncc3)c(=O)oc2cc1O | 3.29µM* | 20.5% | 0.1% | . | 127.0%
O=C(O)CSCCn1cccn1 | 23.1% | 13.1µM* | -3.7% | -3.1% | -5.4%
C#CCOCCOCCOCCNc1nc(N2CCN(C(=O)[C@H]([C@@H](C)CC)n3cc(CCCN=C(N)N)nn3)CC2)nc(N2CCN(C(=O)[C@H](CCCCN)n3cc(CCCC)nn3)CC2)n1 | ? | 11.7µM* | -7.3% | -40.7% | -11.1%
COC(=O)c1ccc2c(c1)C(C)(C)C(/C=C/c1ccc(O)cc1)=[N+]2C | ? | 5.22µM* | -14.6% | -16.8% | ?
COc1ccccc1N1CCN(C(=O)C2CCN(S(=O)(=O)c3ccc4c(c3)CC(C)N4C(C)=O)CC2)CC1 (stereo not given) | 11.7µM* | 17.1% | 1.2% | -12.1% | 17.5%
